Assay [1] is described as follows: Cellular Toxicity (caspase-3) HUV-EC-C (AID 656). To be noted: HUV-EC-C cells, caspase-3 activation (apoptosis), vehicle = 0, 100 µM tamoxifen = 100%; series mostly up to 92.2 µM. The method in brief:
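Concentration-dependent caspase 3/7 induction was assessed in HUV-EC-C cells exposed for 16 hours. Data scaled between DMSO and tamoxifen (100 uM) controls.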

Assay [2] in a line: Cellular Toxicity (caspase-3) SHSY5Y (AID 657). Note: potency is the fitted concentration of half-maximal effect. To be noted: SH-SY5Y caspase-3 activation; series mostly up to 91.7 µM. The procedure, abridged: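 Readout: caspase-cleaved peptide-aminoluciferin substrate driving luciferase light in SH-SY5Y neuroblastoma cells after 16 h treatment. Response normalized to DMSO and 10 uM staurosporine controls.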
Assay [3] is described as follows: Cellular Toxicity (caspase-3) MRC-5 (AID 659). Note: potency is the fitted concentration of half-maximal effect. To be noted: MRC-5 cells, luminescence; Potency: caspase-3 activation; series mostly up to 91.7 µM. The method in brief:
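MRC-5 human normal lung fibroblasts, 1500 cells/well, treated 16 h at 37 °C in complete medium. Caspase 3/7 measured by Caspase-Glo luminescence after 1 h at room temperature. Normalized to DMSO and 10 uM staurosporine; AC50 from Hill fit.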

Assay [4] is described as follows: Cellular Toxicity (caspase-3) Mesangial (AID 660).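 Note: combined caspase 3 and 7 activity read by Caspase-Glo luminescence.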 Note: potency is the fitted concentration of half-maximal effect. To be noted: mesangial cells; Potency: caspase-3 activation; series mostly up to 91.7 µM. The method in brief:
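Human renal glomerular mesangial cells, 1000/well, 5 h at 37 C before 16 h compound treatment. Caspase-Glo 3/7 luminescence after 20 min; normalized to DMSO and 100 uM tamoxifen, AC50 from Hill fit.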

Assay [5] in a line: Cellular Toxicity (caspase-3) SK-N-SH (AID 661). Note: potency is the fitted concentration of half-maximal effect. To be noted: SK-N-SH caspase-3 activation, qHTS; series mostly up to 91.7 µM. The procedure, abridged: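 Human SK-N-SH neuroblastoma cells, 1500/well, were exposed to compounds for 16 hours at 37 °C. Caspase-Glo 3/7 luminescence was normalized to DMSO (basal) and 10 uM staurosporine (100%), and AC50 came from a Hill fit.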
Assay [6] is described as follows: Cellular Toxicity (caspase-3) H-4-II-E (AID 663).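 Note: cells exposed to compound for 16 hr before readout.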 To be noted: H-4-II-E rat hepatoma, scaled: DMSO 0%, 100 µM tamoxifen 100%; at 92.2 µM (top of the series). The procedure, abridged: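 Rat hepatoma H-4-II-E cells (1500/well) plated 5 hr, then exposed to compound titrations for 16 hr at 37 °C. Caspase-Glo 3/7 luminescence read after 20 min at RT; data normalized to DMSO and 100 uM tamoxifen, AC50 from Hill fits.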

The nature of assay [7]: Cellular Toxicity (caspase-3) Hek293 (AID 664).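 Note: cells exposed to compound for 16 h at 37 °C before readout.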 To be noted: HEK293 caspase-3 activation, DMSO = 0%, 100 µM tamoxifen = 100%; at 92.2 µM (top of the series). The method in brief:
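HEK293 cells in complete medium treated 16 h at 37 °C, then Caspase-Glo 3/7 luminescence read after 20 min at room temperature. Normalized to DMSO and 100 uM tamoxifen; AC50 from Hill fit of concentration-response.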

The nature of assay [8]: Cellular Toxicity (caspase-3) N2a (AID 665).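 Note: compound exposure lasted 16 h at 37 °C before readout.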 To be noted: N2a cells, luminescence, normalized: DMSO 0%, 10 µM staurosporine 100%; series mostly up to 92.2 µM. The procedure, abridged:
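Mouse N2a neuroblastoma cells, 1500 per well, treated 16 h at 37 °C in complete medium; caspase-3/7 activity by Caspase-Glo luminescence after 1 h. Normalized to DMSO and 10 uM staurosporine; AC50 from Hill fits.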

A short description of assay [9]: Cellular Toxicity (caspase-3) NIH 3T3 (AID 666).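 For caspase-3 activation: 0% = DMSO basal and 100% = 100 µM tamoxifen stimulation.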 Note: potency is the fitted concentration of half-maximal effect. To be noted: NIH 3T3 caspase-3 activation, apoptosis/toxicity; series mostly up to 92.2 µM. The method in brief:
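Mouse NIH 3T3 fibroblasts (1000/well) treated 16 h at 37 C; caspase-3/7 activity measured by Caspase-Glo 3/7 luminescence after 20 min. Normalized to DMSO and 100 uM tamoxifen; AC50 from Hill fits.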

Assay [10] is described as follows: Cellular Toxicity (caspase-3) Renal Proximal Tubule (AID 667).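 Note: cells exposed to compound for 16 hours at 37 °C before detection.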 Note: potency is the fitted concentration of half-maximal effect. To be noted: renal proximal tubule cells, primary cells freshly taken from rat; Potency: caspase-3 activation; series mostly up to 91.7 µM. The method in brief:
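Caspase-Glo 3/7 read-out, rat primary kidney proximal tubule cells. Compound exposure 16 h, 37 °C; detection after 1 h at RT. Activity scaled to DMSO and 10 uM staurosporine.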

Where “and” joins values, the source holds several entries; their conditions need not be identical. Equal values may be shown once. A number with no mark means an inactive call. Results filed as inconclusive are left out. Calls of active or inactive are those of the source. Calls come from the whole dose curve; as a rule, active = well fitted curve in the direction sought with a large enough effect; inconclusive = small, poorly fitted or top-dose-only effect, or another doubt; inactive = no such curve, though single readings can be large; an effect the other way counts as inactive or inconclusive.

`Cc1cc(NS(=O)(=O)c2ccc(N)cc2)no1`: the outcome in assay [1] and in [8] was inactive. Moreover, the Potency entry in [2], in assay [3], in assay [4], in assay [5], in assay [9] and in assay [10] was “inactive” throughout. The values for the caspase-3 activation in [6] and in [7] were 0.0786% and 1.7%, respectively.

As to `CC[C@H](C)C(=O)O[C@H]1C[C@@H](C)C=C2C=C[C@H](C)[C@H](CC[C@@H]3C[C@@H](O)CC(=O)O3)[C@H]21`, the compound was called inactive in assay [1] and in assay [8]. The Potency result in [2], in [3], in assay [4], in [5] and in assay [9] was “inactive” each time. Besides, the caspase-3 activation in assay [6] was 1.47%; in assay [7], -1.73%.

As to `CC(=O)[C@H]1CC[C@H]2[C@@H]3CCC4=CC(=O)CC[C@]4(C)[C@H]3CC[C@]12C`, the compound was classed as inactive in assay [1] and in assay [8]. Besides, the Potency entry in assay [2], in assay [3], in assay [4], in assay [5], in assay [9] and in [10] was “inactive” in each case. The caspase-3 activation is 12.7% and 23% in [6]; 154% (active) in assay [7].

Regarding `O=C(O)c1cc(=O)[nH]c(=O)[nH]1`, the call in assay [1] and in assay [8] was inactive. In addition, the Potency result in assay [2], in assay [3], in assay [4], in assay [5], in assay [9] and in [10] was “inactive” throughout. Besides, the results for the caspase-3 activation in assay [6] and in assay [7] were 0.389% and -0.467%, respectively.

Turning to `CC(=O)Oc1ccccc1C(=O)Nc1ncc([N+](=O)[O-])s1`, the call in assay [1] and in assay [8] was inactive. For the same compound, the Potency entry in assay [2], in assay [3], in assay [4] and in assay [5] was “inactive” in each case. In addition, the caspase-3 activation in [6] was -3.94%; in [7], -8.75%.

As for `Cc1noc(NS(=O)(=O)c2ccc(N)cc2)c1C`, the call in assay [1] and in assay [8] was inactive. Besides, the Potency result in [2], in assay [3], in [4], in assay [5], in assay [9] and in [10] was “inactive” throughout. In addition, the caspase-3 activation is 0.00688% in assay [6] and -1.11% in [7].

For `O=C(N[C@H](CO)[C@H](O)c1ccc([N+](=O)[O-])cc1)C(Cl)Cl`, the outcome in assay [1] and in assay [8] was inactive. Also, the Potency result in assay [2], in [3], in assay [4], in assay [5], in [9] and in assay [10] was “inactive” in each case. Besides, the results for the caspase-3 activation in [6] and in assay [7] were 0.675% and 1.63%, respectively.

In the case of `Cc1ncc([N+](=O)[O-])n1CCO`, the compound was called inactive in [1] and in assay [8]. The Potency result in [2], in assay [3], in [4], in assay [5], in assay [9] and in assay [10] was “inactive” in each case. Further, the results for the caspase-3 activation in assay [6] and in assay [7] were 0.0502% and -0.402%, respectively.

As to `CN(C)c1ccc(C(=C2C=CC(=[N+](C)C)C=C2)c2ccc(N(C)C)cc2)cc1`, the Potency in assay [2] is 3.16 µM (active); in assay [3] it was 6.31 µM (active); in assay [4] it was 31.6 µM (active); in [5] it was 10 µM (active); in assay [9] it was 31.6 µM (active); in [10] it was 31.6 µM (active). Further, in assay [6], the caspase-3 activation is 85.6% (active).

For `COc1ccc2cc3[n+](cc2c1OC)CCc1cc2c(cc1-3)OCO2`, the compound was called inactive in [1] and in [8]. Besides, the Potency result in [2], in assay [3], in assay [4], in [5], in assay [9] and in assay [10] was “inactive” each time. Further, the caspase-3 activation was 0.864% in [6] and 4.12% in assay [7].

As for `Cc1ccnc2c1NC(=O)c1cccnc1N2C1CC1`, the call in assay [1] and in assay [8] was inactive. Moreover, the Potency result in assay [2], in assay [3], in assay [4], in [5], in assay [9] and in assay [10] was “inactive” throughout. The caspase-3 activation in assay [6] is 0.892%; in assay [7], -0.521%.

With `Cc1nnc(NS(=O)(=O)c2ccc(N)cc2)s1`, the compound was called inactive in assay [1] and in assay [8]. The Potency result in assay [2], in assay [3], in assay [4], in assay [5], in assay [9] and in assay [10] was “inactive” throughout. Besides, the caspase-3 activation is -0.129% in assay [6] and -0.508% in [7].

Regarding `NC(N)=NC(N)=NCCc1ccccc1`, the outcome in assay [1] and in assay [8] was inactive. For the same compound, the Potency entry in [2], in assay [3], in assay [4], in [5], in [9] and in assay [10] was “inactive” each time. The figures for the caspase-3 activation in assay [6] and in assay [7] were 0.291% and -0.745%, respectively.

On to `N=C(N)c1ccc(OCCCCCOc2ccc(C(=N)N)cc2)cc1`, for which the outcome in [1] and in [8] was inactive. In addition, the Potency entry in assay [2], in [3], in [4], in [5], in assay [9] and in assay [10] was “inactive” in each case. Moreover, the caspase-3 activation in assay [6] is 1.46%; in assay [7], 3%.

Take `CC1=NN(c2ccccc2)C(=O)C1`: the call in [1] and in assay [8] was inactive. Besides, the Potency result in assay [2], in assay [3], in assay [4], in [5], in [9] and in assay [10] was “inactive” throughout. Moreover, the caspase-3 activation was -1.22% in [6] and 1.55% in assay [7].

For the compound `CCc1cc(C(N)=S)ccn1`, the result in [1] and in [8] was inactive. Also, the Potency entry in assay [2], in assay [3], in assay [4], in assay [5], in assay [9] and in [10] was “inactive” in each case. Also, the caspase-3 activation in assay [6] was -1.43%; in assay [7], -3.96%.

On to `NNC(=O)c1ccncc1`, for which the compound was called inactive in assay [1] and in assay [8]. In addition, the Potency entry in [2], in [3], in [4], in assay [5], in [9] and in [10] was “inactive” in each case. The caspase-3 activation in assay [6] was 0.877%; in [7] it was 0.113%.

For the compound `C[C@]12C=CC(=O)C=C1CC[C@@H]1[C@@H]2C(=O)C[C@@]2(C)[C@H]1CC[C@]2(O)C(=O)CO`, the compound was called inactive in assay [1] and in assay [8]. Besides, the Potency entry in assay [2], in assay [3], in assay [4], in assay [5], in [9] and in assay [10] was “inactive” throughout. The caspase-3 activation in assay [6] was 0.264%; in assay [7], -0.65%.

The record behind these values is PubChem BioAssay (NCATS).
